ST2 inh: inhibitors of human ST2 (IL1RL1) binding to IL-33, primary screen, biochemical, AlphaLISA | AlphaLISA ST2-Fc/biotin-IL-33 interaction, 1 h | inhibition, % for hits at 17 µM | actives 2.3% (n = 78,000) | AID 1259354, 2018; in the data active = inhibition above about 30%
Target sequence (Q01638 whole entry, looked up): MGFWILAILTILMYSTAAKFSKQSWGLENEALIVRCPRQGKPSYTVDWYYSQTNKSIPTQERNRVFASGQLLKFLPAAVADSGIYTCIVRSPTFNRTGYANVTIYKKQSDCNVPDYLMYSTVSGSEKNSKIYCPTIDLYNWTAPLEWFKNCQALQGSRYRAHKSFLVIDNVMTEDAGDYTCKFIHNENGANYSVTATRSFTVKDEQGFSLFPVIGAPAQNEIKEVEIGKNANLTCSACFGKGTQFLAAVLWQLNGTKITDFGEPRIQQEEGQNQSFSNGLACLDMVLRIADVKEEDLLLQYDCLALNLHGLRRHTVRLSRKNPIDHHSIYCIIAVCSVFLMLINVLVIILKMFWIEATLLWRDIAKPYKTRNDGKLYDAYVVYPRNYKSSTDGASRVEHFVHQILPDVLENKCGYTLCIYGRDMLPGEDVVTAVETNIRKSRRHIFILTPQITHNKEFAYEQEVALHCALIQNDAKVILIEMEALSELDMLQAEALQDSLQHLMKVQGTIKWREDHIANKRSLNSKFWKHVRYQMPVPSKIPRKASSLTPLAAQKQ
Starred values were filed as active, the others as inactive; i = inactive; ! = not active in a repeat. The sample as a whole holds a higher share of hits than the screen did.

SMILES	ST2 inh
CC1=C(C(=O)NCc2cccc(Br)c2)C2(CCN(S(C)(=O)=O)CC2)OC1=O	i
COc1ccccc1CNC(=O)C(C)Sc1ccc(Cl)cc1 (stereo unspecified)	i
O=C(C1CNCCN1C(=O)c1cccc2nccnc12)N1CCOCC1 (stereo unspecified)	i
CCN(CC)c1ccc(/C=C2\N=C(SC)SC2=O)cc1	63.0%*
CCOCCCNC(=O)c1cc(=O)[nH]c2ccc(S(=O)(=O)N3CCCCC3)cc12	i
Cc1ccc(/C=C2\N=C(c3ccc(I)cc3)OC2=O)o1	47.0%*
Cn1nc(C(=O)NCc2ccc(F)cc2)c2c1CCC(NC1CCN(Cc3ccccc3)CC1)C2 (stereo unspecified)	i
CCSc1nc2c(c(=O)n1-c1ccc(F)cc1)SCC2	i
CN(C)CCNC(=O)c1cc(Sc2cccc(Cl)c2)nc2ccccc12	i
COc1ccc(C2CC(=O)C3=C(C2)Nc2ccccc2NC3c2ccc(C)s2)cc1 (stereo unspecified)	30.0%*
CCCN(CCC)S(=O)(=O)c1ccc2c(c1)NC(=O)CS2	i
Cc1nn(-c2ccc(F)cc2)c(C)c1C(=O)N1CCN2CCNC(=O)C2C1 (stereo unspecified)	i
Cc1ccn2c(Nc3ccc4c(c3)OCO4)c(-c3ccccn3)nc2c1	31.0%*
Cc1ccc(S(=O)(=O)N2CCN(c3nc(C)cc(N4CCCC4)n3)CC2)cc1	i
CCCOc1ccc(/C=c2\sc3nc(=O)c(C)nn3c2=O)cc1	i
O=C(NCCc1nc2cccnc2n1-c1ccccc1)Nc1ccccc1Cl	i
O=C(NCc1nc2ccccc2n1Cc1ccccc1F)c1ccc(F)cc1	i
CN(CCC1CCOCC1)c1nncc(-c2cc3ccccc3o2)n1	i
Cc1ccc(-n2c(SCC(=O)N3CCc4ccccc43)nc3c(c2=O)SCC3)cc1	97.0%*!
COc1ccc2nc(NC(=O)/C=C/c3ccc([N+](=O)[O-])cc3)sc2c1	31.0%*
O=c1/c(=C/c2ccc(Cl)cc2)sc2nnc(-c3ccccc3)n12	i
Cc1cccc(NC(=O)C2CCN(c3ccc(-c4cccs4)nn3)CC2)c1	i
O=C(Nc1ccc(I)cc1Cl)c1ccc(-c2ccccc2[N+](=O)[O-])o1	i
Cc1cc(C(F)(F)F)c(C#N)c(SCC(N)=O)n1	i
Cc1ccc(NS(=O)(=O)c2ccc3[nH]cc(C(=O)NCCc4ccccc4)c(=O)c3c2)c(C)c1	i
SMILES	ST2 inh
Cc1cc(N2CCN(c3cc(N4CCN(CCO)CC4)ccc3[N+](=O)[O-])CC2)c2ccccc2n1	i
Clc1ncnc2c1C(c1ccc(Br)cc1)c1c(Cl)ncnc1O2	i
CSc1nnc2c(n1)[nH]c1ccc(C)cc12	i
CC(C)(C)c1ccc(OCc2nnc(SCc3csc(N)n3)n2-c2ccccc2)cc1	i
O=C(NCCCN1CCCC1)c1cc2cc3ccc(Cl)cc3nc2o1	i
COc1ccc(C2=Nn3c(nnc3-c3ccccc3Cl)SC2)cc1	i
CCn1c(C(C)NC(=O)C(C)(C)C)nc2ccccc21 (stereo unspecified)	i
CCc1nnc(CN(C(=O)c2[nH]c3c(C)cc(C)cc3c2C)C(C)C)o1	i
CCN1CCN(C(=O)c2ccc(N3CCC(N4CCC(Oc5ccc(F)cc5)CC4)CC3)cc2)CC1	i
O=C(O)CC1(CC(=O)N[C@H]2CO[C@H]3[C@@H]2OC[C@@H]3n2nnnc2Oc2ccc3c(c2)OCO3)CCCC1	i
CCN1CCN(C(=O)c2cn(CC(C)C)c(=O)c3c2c2ccccc2n3C)CC1	i
COc1ccc(CN2C[C@H](O)C[C@H]2c2nc(-c3ccccc3)no2)c(OC)c1OC	i
CN(C)c1ccc(-c2noc([C@@H]3CCCN3Cc3ccccc3)n2)cn1	i
COc1ccc(C(=O)NCCNc2ccc([N+](=O)[O-])cc2)cc1Cl	i
COc1ccccc1N1C(=N)S/C(=C/c2ccc(Br)c([N+](=O)[O-])c2)C1=O	i
CCN(CC)c1ncnc2c1sc1nc(N3CCOCC3)c3c(c12)CC(C)(C)OC3	i
Cc1cc(C(F)(F)F)c(C#N)c(SCC(=O)c2ccc([N+](=O)[O-])cc2)n1	60.0%*
COc1cc(-c2cc(C)ccc2F)nc(N)n1	i
COc1ccccc1Oc1nc2c(c(=O)n(C)c(=O)n2C)n1Cc1ccccc1F	31.0%*
Cc1ccc(-c2nc3ccc(Br)cn3c2Nc2ccc3c(c2)OCO3)o1	i
Cc1ccc(Nc2nc3ccccc3c(=O)s2)cc1	i
COc1ccc(CN2CCCCCC2)cc1	i
CCOC(=O)C1=C(C)Nc2nc(SCc3ccccc3)nn2C1c1cccs1 (stereo unspecified)	i
CC(C)c1cc(NCc2cccnc2N2CCCC(O)C2)nc(C(F)(F)F)n1 (stereo unspecified)	i
COc1ccc(Cn2ccnc2-c2ccccc2OCCO)cc1	i
SMILES	ST2 inh
Cc1ccc(C2=N/C(=C\c3ccco3)C(=O)O2)cc1[N+](=O)[O-]	i
COc1ccc(S(=O)(=O)N2CCC(C(=O)NCCC3=CCCCC3)CC2)cc1	i
CCC(=O)Nc1nc(-c2cccc([N+](=O)[O-])c2)nc2c1c(=O)oc1ccccc12	i
COc1cccc(N2C(=O)NC3CC2(C)Oc2ccccc23)c1 (stereo unspecified)	i
CC(C)=Cc1oc2c(Cl)cc(Cl)cc2c1N1CCOCC1	30.0%*
COc1ccc(-c2cc(-c3ccccc3)nc(=O)[nH]2)cc1	i
Cc1ccc(CN2CCN(C3CCCCCC3)CC2)cc1	i
Clc1ccc(CNCc2cccnc2)cc1	i
CC(C)Cc1nc2ccccc2n1C(C)C	i
O=c1oc(-c2ccccc2Cl)nc2ccc(Br)cc12	i
COc1ccc(I)c(OC)c1	i
CC1C(=O)C(C)C(c2ccc(F)cc2)NC1c1ccc(F)cc1 (stereo unspecified)	i
COc1ccccc1/C=c1\sc2nnc(-c3ccc(C)cc3)n2c1=O	i
COc1cc(C)c(CN2CCN(c3ccc([N+](=O)[O-])cc3)CC2)cc1C	32.0%*
CC#CCN(Cc1ccco1)Cc1cn[nH]c1-c1ccc(OC)cc1F	i
c1ccc2[nH]c(CCSc3nc4ccccc4[nH]3)nc2c1	i
Cc1ccc(N2CN=c3s/c(=C\c4cccnc4)c(=O)n3C2)cc1	30.0%*
Cn1c(=O)c2c(nc(Oc3ccc4c(c3)OCO4)n2Cc2ccc(Cl)cc2)n(C)c1=O	i
Cc1cccc(-c2cc(N3CCN(S(=O)(=O)c4ccccc4C)CC3)ncn2)c1	i
COc1cc(NC(=O)c2cn(C)c(=O)c3c2c2ccccc2n3C)cc(OC)c1OC	i
c1ccc(-c2nnc([C@H]3CCN(Cc4ccco4)C3)o2)cc1	i
Cc1ccc(-n2nc3c(c2NC(=O)c2cccc(F)c2)CS(=O)C3)cc1 (stereo unspecified)	i
O=C(Nc1ccc(Cl)cc1)C1CCN(C(=O)c2ccc(Cl)cc2)CC1	i
COc1cc(C(c2ccc(C)o2)c2ccc(C)o2)c([N+](=O)[O-])cc1OC	36.0%*
O=C(C1CCCCC1)N1CCc2ccccc2C1	i
SMILES	ST2 inh
CC1CCC(C(=O)NC(C(=O)Nc2ccncc2)C(C)C)CC1 (stereo unspecified)	i
Cc1ccc(-c2nc3ccccn3c2Nc2ccc3c(c2)OCCO3)o1	35.0%*
COc1cc(C2Nc3ccccc3NC3=C2C(=O)CC(c2ccccc2)C3)ccc1OC(C)=O (stereo unspecified)	i
c1ccc(CCCN2CC[C@H](c3nnc(-c4cccnc4)o3)C2)cc1	i
c1csc(CN2CC[C@H](c3nc4ncccc4[nH]3)C2)c1	i
CC(Nc1ccc(Cl)cc1N)c1ccccc1 (stereo unspecified)	57.0%*
CC(=O)Nc1cc(C(=O)NC2CC2)ccc1S(=O)(=O)c1ccc(Cl)cc1	i
